Source: the supplement of paper PMC8540655
Values without a mark were called inactive.

Tested on: Aedes aegypti larvae
Test: larval motility relative to same well at 0 h (fraction); higher = more motile (less active compound), active = 0.4 or less
Conditions: 10 µM
Procedure, shortened: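 Aedes aegypti larvae, hatched in pond salt solution with yeast at 25 °C and collected after 18–24 h, were dispensed at about 10 per well (100 µL) in 96-well plates. Compounds were tested at 10 µM, 1% v/v DMSO, with solvent and larvicide control wells on each plate. INVAPP movies (200 frames, 100 ms intervals) were recorded at 0, 2 and 24 h. Relative motility is each well's score divided by its 0 h score, median of three independent larval batches.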

| SMILES | larval motility (2 h) | larval motility (24 h) |
| --- | --- | --- |
| Clc1cccc(-c2nnc(-c3ccccc3)o2)c1 | 0.402 | 0.691 |
| COc1ccc(C)cc1NC(=O)c1ccc(S(=O)(=O)N2CCCCC2)cc1 | 1.12 | 1.26 |
| Oc1ccc(NCc2ccccc2OCc2ccccc2)cc1 | 0.844 | 1.62 |
| Cc1onc(-c2ccccc2Cl)c1C(=O)N[C@@H]1C(=O)N2[C@@H]1SC(C)(C)[C@@H]2C(=O)O | 1.22 | 1.24 |
| NC(=O)c1ccc(I)c([N+](=O)[O-])c1 | 0.749 | 0.429 |
| O=C(Cn1cnc2ccccc2c1=O)Nc1ccccc1 | 0.554 | 0.782 |
| CSc1ccc2c(c1)C(N1CCN(C)CC1)Cc1ccccc1S2 (stereo unspecified) | 1.08 | 0.827 |
| O=C(c1nc2c(C(F)(F)F)cc(C3CC3)cn2c1Cl)N1CCN([C@H]2CC[C@H](O)CC2)C(=O)C1 | 0.697 | 0.894 |
| CCN(CC)S(=O)(=O)c1ccc(Cl)c(C(=O)Nc2sc3c(c2C#N)CCCC3)c1 | 1.52 | 2.15 |
| Nc1nc(-c2ccccc2)nc2[nH]nc(Nc3ccc(C(F)(F)F)cc3)c12 | 0.791 | 0.591 |
| NC(=O)c1cnccn1 | 0.745 | 1 |
| Cc1cc(NS(=O)(=O)c2ccc(-c3ccc(F)cc3F)cc2)no1 | 0.769 | 0.77 |
| CCc1oc2ccccc2c1C(=O)c1ccc(O)cc1 | 1.07 | 1.17 |
| O=[N+]([O-])c1ccc2c(CCc3c[nH]c4ccccc34)c[nH]c2c1 | 1.12 | 0.813 |
| COc1ccc2c(c1)cc(CNC(=O)c1cc3ccccc3o1)n2CC(=O)O | 0.674 | 0.871 |
| Oc1ccc2[nH]c(-c3ccccc3)nc2c1 | 0.633 | 0.514 |
| Cc1c(F)cccc1NC(=O)Nc1ccc(Cl)c(S(=O)(=O)[C@H]2CCCNC2)c1O | 0.645 | 0.669 |

| SMILES | larval motility (2 h) | larval motility (24 h) |
| --- | --- | --- |
| CCc1cc(CCC(=O)Nc2ccccc2O)c(=O)[nH]c1C | 0.689 | 0.991 |
| CC(C)(C)c1ccc(OCCn2nc(C(=O)O)c3ccccc3c2=O)cc1 | 2.82 | 3.46 |
| CCCCCCCc1[nH]c2ccccc2c(=O)c1O | 0.74 | 0.565 |
| N#Cc1c(F)c(Cl)c(NCc2ccccc2)c(C#N)c1F | 0.585 | 0.978 |
| O=c1[nH]c(=O)n(Cc2cccc(Oc3ccccc3)c2)cc1Nc1ccccc1 | 0.698 | 0.791 |
| NC(=O)c1ccccc1NC(=O)c1ccc(C(=O)Nc2ccccc2C(N)=O)cc1 | 0.724 | 0.755 |
| CCc1cc(O)c(Oc2cccnc2N)cc1F | 1.72 | 1.42 |
| O=C(O)c1ccc(-n2nc(-c3ccccc3O)nc2-c2ccccc2O)cc1 | 0.694 | 0.808 |
| O=C1NC(=O)C(Br)=C1Br | 0.672 | 0.484 |
| COC(=O)Nc1nc2cc(S(=O)c3ccccc3)ccc2[nH]1 (stereo unspecified) | 0.769 | 0.934 |
| Nc1nc(O)c2ncn(COC(CO)CO)c2n1 | 1.05 | 0.821 |
| O=P(O)(O)C(CCCc1cccc(Oc2ccccc2)c1)S(=O)(=O)O (stereo unspecified) | 0.663 | 0.88 |
| CCC(C)n1ncn(-c2ccc(N3CCN(c4ccc(OCC5COC(Cn6cncn6)(c6ccc(Cl)cc6Cl)O5)cc4)CC3)cc2)c1=O (stereo unspecified) | 0.656 | 0.571 |
| O=S(=O)(NCB(O)O)c1cc2c(Cl)ccc(Cl)c2s1 | 0.568 | 0.742 |
| CC(C)(C)OC(=O)NCc1ccc(C(=O)N[C@H]2CCOC2=O)cc1 | 0.701 | 0.769 |
| O=C(Nc1cccc(C2=NCCN2)c1)c1ccc(-c2ccc(C(=O)Nc3cccc(C4=NCCN4)c3)cc2)cc1 | 0.648 | 0.961 |
